Experimental data from PubChem BioAssay (NCATS).
Where “and” joins values, the source holds several entries; their conditions need not be identical. Equal entries are not always repeated. Results filed as inconclusive are left out. A call without a number means that no potency is given here. Calls of active or inactive are those of the source. Unless noted, the call rests on the fitted dose curve; in most records, active means well fitted curve in the direction sought with a large enough effect; inconclusive means small, poorly fitted or top-dose-only effect, or another doubt; inactive means no such curve, though single readings can be large; an effect the other way counts as inactive or inconclusive.

Assays:
[1] = biological target: Thioredoxin reductase 1, cytoplasmic (Rattus norvegicus) (UniProt O89049); experiment: qHTS Assay for Substrates of Mammalian Selenoprotein Thioredoxin Reductase 1 (TrxR1) (AID 488772);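 further: series mostly up to about 57 µM; a drop in NADPH fluorescence below the no-compound background marks a TrxR1 substrate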
Summary of the method: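 In this dual-purpose format, potential substrates are identified from the first fluorescence read after selenite addition, not from the 8-minute delta. Rat enzyme is preincubated with NADPH and then with compound at ~22 deg C.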

[2] = biological target: Thioredoxin reductase 1, cytoplasmic (Rattus norvegicus) (UniProt O89049); experiment: qHTS Assay for Inhibitors of Mammalian Selenoprotein Thioredoxin Reductase 1 (TrxR1) (AID 488773); conditions: Potency: inhibition; further: nearly all actives have a fitted effect of over 40% in size; further: potency means the concentration at half of the fitted maximal effect
Summary of the method: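 Inhibition is scored from the loss of NADPH fluorescence between first and last reads of an 8-min kinetic run. Selenite (400 uM) was the substrate, added after 15 min compound preincubation at room temperature.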

[3] = biological target: Flap endonuclease 1 (Homo sapiens) (UniProt P39748); experiment: qHTS Validation Assay for the Inhibitors of Human Flap endonuclease 1 (FEN1) (AID 488816); further: potency means the concentration at half of the fitted maximal effect
Summary of the method: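 Enzyme reagent 10 nM; cpds pinned; 15 min RT preinc.; substrate 50 nM final; reads t=0 and 15 min; no-enzyme buffer wells as neg. control; normalized data, 4-parameter Hill fit.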

[4] = biological target: M-phase phosphoprotein 8 (Homo sapiens) (UniProt Q99549); experiment: qHTS Validation Assay for Inhibitors for MPP8 Chromodomain Interactions with Methylated Histone Tails (AID 488949); further: nearly all actives have a fitted effect of over 55% in size; further: potency means the concentration at half of the fitted maximal effect
Summary of the method: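 MPP8 (50 nM) was preincubated with biotinylated H3(1-18)K9me3 peptide (50 nM) in PBS pH 7.4, 0.01% Tween-20 for 30 min at room temperature, then with compounds for 30 min; binding was detected by AlphaScreen.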

[5] = biological target: Methanococcus maripaludis chaperonin (MmCpn) (UniProt Q6LX38); experiment: High-Throughput Screening for Modulators of Cytosolic Chaperonin Activity: MmCpn Primary Screen (AID 488978);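 further: 50 nM MmCpn enzyme hydrolysing 30 µM ATP at 37 °C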
Summary of the method: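 MmCpn (50 nM final) was preincubated with compound 5 min at RT, then 30 uM ATP (final) was added and the reaction ran 10 min at 37C. ADP produced was detected by Transcreener HTRF (ex 320 nm; em 590/665 nm).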

[6] = biological target: Transient receptor potential cation channel subfamily V member 1 (Homo sapiens) (UniProt Q8NER1); experiment: HTS Assay for Compounds that Act as Enhancers of the Vanilloid Receptor 1 (AID 488979)
Summary of the method: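 TRPV1 cells loaded with Fluo-8 calcium dye; compound added and Ca2+ signal (ex 480/em 520 nm) followed 3 min, then capsaicin at EC20 added and read 2 more min to detect enhancement.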

[7] = biological target: Thyrotropin receptor (Homo sapiens) (UniProt P16473); experiment: qHTS Assay for Antagonists of the Thyroid Stimulating Hormone Receptor (AID 488980); further: series mostly up to about 58 µM
Summary of the method: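 HEK293 cells transfected with human TSHR, suspended in HEPES-buffered HBSS with 70 uM RO 20-1724, were treated with compounds plus TSH at EC80 (4 nM final). cAMP was measured by competitive HTRF (cryptate anti-cAMP antibody, cAMP-d2 acceptor).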

[8] = biological target: D(1A) dopamine receptor (Homo sapiens) (UniProt P21728); experiment: HTS Assay for Allosteric Agonists of the Human D1 Dopamine Receptor: Primary Screen for Agonists (AID 488981)
Summary of the method: (§1)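 Tetracycline-induced HEK293 Trex D1 cells with forced coupling to calcium, loaded with no-wash calcium dye; kinetic fluorescence read 180 s after compound addition for agonism, then a further 180 s after an EC20 dopamine challenge for potentiation.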

[9] = Validation screen for small molecules that induce genotoxicity in human embryonic kidney (HEK293T) cells expressing luciferase-tagged ELG1 (AID 493106)
Summary of the method: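 Cells were dispensed at 2,000 per well, then 23 nL compound or DMSO was pinned in. After 16 hr at 37 °C and 5% CO2, ONE-Glo reagent was added. Luciferase activity was measured following 30 min at room temperature.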

[10] = Nrf2 qHTS screen for inhibitors: Validation (AID 493153; active means well fitted inhibition curve with a large enough effect in the main read-out, with a control signal flat, not every such curve was filed as active); conditions: Potency: luciferase luminescence; viability change: measured here: cytotoxicity max response
Summary of the method: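 A549 ARE_Fluc, 5% FBS OPTI-MEM; cpd titration, 18-24 h, 37°C/5% CO2. Read 1: CellTiter-Fluor (Ex 405/Em 525), cytotox. Read 2: luciferase lum, Nrf2 activity.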

[11] = qHTS for Inhibitors of Cell Surface uPA Generation: Validation Assay (AID 493164);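 further: RAW 264.7 macrophage cells exposed to compound for 18 h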
Summary of the method: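 ATP-Lite luminescence read-out: ATP remains high when uPA activity-dependent LF translocation into the cytoplasm is blocked. RAW 264.7 cells, 18 h compound exposure at 37 C; 7-point titration, 2.45 nM to 38.3 uM final.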

[12] = biological target: Galactokinase (Homo sapiens) (UniProt P51570); experiment: qHTS Validation Assay for Inhibitors of Human Galactokinase (GALK) (AID 493189)
Summary of the method: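 GALK (5 nM) with 35 uM ATP and 100 uM galactose in HEPES pH8.0, MgCl2, NaCl, DTT, BSA; 1 h at room temperature. Residual ATP read by Kinase-Glo Plus luminescence after 10 min.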

[13] = Validation screen for small molecules that induce DNA re-replication in SW480 colon adenocarcinoma cells (AID 504364)
Summary of the method: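 Image-based qHTS: compounds were incubated with SW480 cells for 48 hr, nuclei stained with Hoechst, and per-nucleus fluorescence intensity scanned to flag cells with excess DNA content.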

[14] = biological target: Chromobox protein homolog 1 (Homo sapiens) (UniProt P83916); experiment: qHTS Validation Assay for Inhibitors of HP1-beta Chromodomain Interactions with Methylated Histone Tails (AID 488953); further: nearly all actives have a fitted effect of over 50% in size; further: potency means the concentration at half of the fitted maximal effect
Summary of the method: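 Disruption of preformed HP1-beta:H3K9me3 peptide complexes (both 50 nM, PBS pH 7.4 with 0.01% Tween-20) is measured by AlphaScreen after 30 min compound exposure at room temperature, using streptavidin donor and nickel chelate acceptor beads at 10 ug/mL final.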

[15] = biological target: D(1A) dopamine receptor (Homo sapiens) (UniProt P21728); experiment: HTS Assay for Allosteric Agonists of the Human D1 Dopamine Receptor: Primary Screen for Potentiators (AID 488982)
Summary of the method: as §1

[16] = biological target: D(1A) dopamine receptor (Homo sapiens) (UniProt P21728); experiment: HTS Assay for Allosteric Agonists of the Human D1 Dopamine Receptor: Primary Screen for Antagonists (AID 488983);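 further: calcium flux response to an EC80 dopamine challenge measured with no-wash dye; nearly all actives have a fitted effect of over 65% in size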; further: potency means the concentration at half of the fitted maximal effect
Summary of the method: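 Kinetic fluorescence at 1 cycle/sec tracked intracellular calcium in force-coupled, tetracycline-inducible HEK293 T-REx D1 cells. Loss of response to an EC80 dopamine dose, given 180 s after compound, marked antagonists.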

[17] = biological target: ATPase family AAA domain-containing protein 5 (Homo sapiens) (UniProt Q96QE3); experiment: Validation screen for small molecules that inhibit ELG1-dependent DNA repair in human embryonic kidney (HEK293T) cells expressing luciferase-tagged ELG1 (AID 493107);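 further: cells co-treated with the DNA-damaging agent 5-fluorouridine alongside compound; series mostly up to about 46 µM; inhibitors lower the ELG1-luciferase luminescence signal; nearly all actives have a fitted effect of over 70% in size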
Summary of the method: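 Cells are dispensed in 1536-well format, then 5-fluorouridine and compound are pinned in. After a 16 hr incubation at 37 °C and 5% CO2, ONE-Glo is added and luciferase measured on a CCD imager.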

[18] = biological target: Thyrotropin-releasing hormone receptor (Homo sapiens) (UniProt P34981); experiment: qHTS for Small Molecule Agonists and Allosteric Enhancers of Human TRH Receptor: Validation Screen for Agonists (AID 493127;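 active means calcium activation more than 3 SD above the typical response in the agonist read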;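 further: intracellular calcium rise by fluo-8 fluorescence before TRH EC20 addition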); conditions: TRH receptor agonist cell assay; at 2 µM; stronger effect = higher value
Summary of the method: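 Compounds are added by online pintool to dye-loaded TRHR cells while fluorescence is recorded every second. A rise in calcium signal during the agonist read marks activation; a later 10 nM TRH addition (EC20) serves the separate enhancer mode.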

[19] = biological target: ATP-dependent 6-phosphofructokinase (Trypanosoma brucei brucei) (UniProt O15648); experiment: qHTS Assay to Find Inhibitors of T. brucei phosphofructokinase: hit validation (AID 492961); further: potency means the concentration at half of the fitted maximal effect
Summary of the method: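 Inhibition of parasite PFK is measured as reduced ADP formation, quantified via luciferase after ATP depletion. Assay used 0.1 mM ATP, 0.5 mM F6P, 1.25 nM enzyme, 45 min incubation.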

Sequence of Thyrotropin-releasing hormone receptor (Homo sapiens) (P34981 whole entry, looked up): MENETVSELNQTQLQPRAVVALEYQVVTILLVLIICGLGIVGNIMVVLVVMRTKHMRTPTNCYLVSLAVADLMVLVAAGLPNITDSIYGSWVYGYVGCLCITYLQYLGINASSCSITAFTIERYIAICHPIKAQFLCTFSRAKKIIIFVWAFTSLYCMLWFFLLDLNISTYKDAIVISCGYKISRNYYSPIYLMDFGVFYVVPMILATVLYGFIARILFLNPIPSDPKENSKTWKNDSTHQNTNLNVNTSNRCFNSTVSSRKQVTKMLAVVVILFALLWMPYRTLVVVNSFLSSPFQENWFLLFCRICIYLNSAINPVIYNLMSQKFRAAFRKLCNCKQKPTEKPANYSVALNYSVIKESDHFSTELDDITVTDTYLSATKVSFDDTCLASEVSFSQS
Sequence of D(1A) dopamine receptor (Homo sapiens) (P21728 whole entry, looked up): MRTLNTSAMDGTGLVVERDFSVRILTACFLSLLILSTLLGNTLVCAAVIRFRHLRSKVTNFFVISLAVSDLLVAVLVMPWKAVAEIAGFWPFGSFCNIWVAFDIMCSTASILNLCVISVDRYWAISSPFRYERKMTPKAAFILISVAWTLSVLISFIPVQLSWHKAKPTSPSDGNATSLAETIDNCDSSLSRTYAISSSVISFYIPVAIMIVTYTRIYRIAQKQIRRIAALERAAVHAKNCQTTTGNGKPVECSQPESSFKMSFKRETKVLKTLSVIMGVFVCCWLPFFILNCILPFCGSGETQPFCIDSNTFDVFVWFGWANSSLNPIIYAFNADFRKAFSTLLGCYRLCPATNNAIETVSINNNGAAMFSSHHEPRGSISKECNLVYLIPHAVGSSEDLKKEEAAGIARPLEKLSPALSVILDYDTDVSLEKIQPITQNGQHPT
Sequence of Flap endonuclease 1 (Homo sapiens) (P39748 whole entry, looked up): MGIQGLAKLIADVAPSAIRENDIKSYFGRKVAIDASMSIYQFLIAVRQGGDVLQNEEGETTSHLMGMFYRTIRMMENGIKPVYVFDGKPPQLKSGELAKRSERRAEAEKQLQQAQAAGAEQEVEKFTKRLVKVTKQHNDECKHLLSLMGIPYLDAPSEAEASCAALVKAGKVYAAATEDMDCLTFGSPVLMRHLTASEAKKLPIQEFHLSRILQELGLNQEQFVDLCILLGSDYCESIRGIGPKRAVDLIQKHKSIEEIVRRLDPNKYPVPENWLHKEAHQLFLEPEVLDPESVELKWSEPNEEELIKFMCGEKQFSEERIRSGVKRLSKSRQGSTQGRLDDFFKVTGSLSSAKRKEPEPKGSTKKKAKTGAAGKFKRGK
Sequence of Thioredoxin reductase 1, cytoplasmic (Rattus norvegicus) (O89049 whole entry, looked up): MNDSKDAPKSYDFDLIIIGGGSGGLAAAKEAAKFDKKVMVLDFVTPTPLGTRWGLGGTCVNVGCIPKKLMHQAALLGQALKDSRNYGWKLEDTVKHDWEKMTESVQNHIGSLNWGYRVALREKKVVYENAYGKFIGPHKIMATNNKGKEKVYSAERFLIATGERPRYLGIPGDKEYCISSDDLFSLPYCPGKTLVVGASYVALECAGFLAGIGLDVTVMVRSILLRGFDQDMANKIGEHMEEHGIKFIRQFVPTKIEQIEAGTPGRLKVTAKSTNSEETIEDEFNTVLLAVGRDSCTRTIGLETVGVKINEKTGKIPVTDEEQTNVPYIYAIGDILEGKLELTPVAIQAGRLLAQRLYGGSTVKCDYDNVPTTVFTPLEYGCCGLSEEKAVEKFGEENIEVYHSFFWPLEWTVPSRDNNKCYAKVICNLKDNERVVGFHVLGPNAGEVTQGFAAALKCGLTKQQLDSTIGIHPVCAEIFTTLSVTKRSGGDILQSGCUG
Sequence of Transient receptor potential cation channel subfamily V member 1 (Homo sapiens) (Q8NER1 whole entry, looked up): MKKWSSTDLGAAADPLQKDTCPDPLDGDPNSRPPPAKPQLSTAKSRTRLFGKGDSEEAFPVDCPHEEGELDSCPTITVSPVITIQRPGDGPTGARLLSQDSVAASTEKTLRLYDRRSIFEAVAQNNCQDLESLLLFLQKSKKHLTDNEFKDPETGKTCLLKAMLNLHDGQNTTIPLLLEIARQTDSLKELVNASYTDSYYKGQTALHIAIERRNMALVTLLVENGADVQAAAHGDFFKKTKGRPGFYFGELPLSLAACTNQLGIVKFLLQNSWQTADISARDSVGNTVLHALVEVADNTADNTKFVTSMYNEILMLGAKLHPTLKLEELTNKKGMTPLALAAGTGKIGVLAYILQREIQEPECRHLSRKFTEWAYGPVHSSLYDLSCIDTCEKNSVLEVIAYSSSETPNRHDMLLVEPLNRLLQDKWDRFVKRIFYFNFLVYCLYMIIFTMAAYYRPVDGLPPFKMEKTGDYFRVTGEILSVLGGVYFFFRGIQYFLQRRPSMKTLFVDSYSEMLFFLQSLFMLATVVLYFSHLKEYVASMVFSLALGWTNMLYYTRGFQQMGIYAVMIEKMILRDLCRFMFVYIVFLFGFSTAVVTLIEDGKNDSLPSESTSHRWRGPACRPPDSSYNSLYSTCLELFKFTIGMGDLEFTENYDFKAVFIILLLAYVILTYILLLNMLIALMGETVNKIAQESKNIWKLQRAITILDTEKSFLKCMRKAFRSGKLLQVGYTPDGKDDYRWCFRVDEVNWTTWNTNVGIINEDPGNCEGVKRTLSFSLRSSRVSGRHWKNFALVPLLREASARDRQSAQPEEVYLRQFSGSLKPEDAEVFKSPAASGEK
Sequence of Chromobox protein homolog 1 (Homo sapiens) (P83916 whole entry, looked up): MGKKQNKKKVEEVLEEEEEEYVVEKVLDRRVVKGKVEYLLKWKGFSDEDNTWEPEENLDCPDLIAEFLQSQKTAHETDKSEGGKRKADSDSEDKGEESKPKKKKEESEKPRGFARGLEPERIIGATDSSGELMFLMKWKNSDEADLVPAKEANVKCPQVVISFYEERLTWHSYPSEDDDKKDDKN
Sequence of M-phase phosphoprotein 8 (Homo sapiens) (Q99549 whole entry, looked up): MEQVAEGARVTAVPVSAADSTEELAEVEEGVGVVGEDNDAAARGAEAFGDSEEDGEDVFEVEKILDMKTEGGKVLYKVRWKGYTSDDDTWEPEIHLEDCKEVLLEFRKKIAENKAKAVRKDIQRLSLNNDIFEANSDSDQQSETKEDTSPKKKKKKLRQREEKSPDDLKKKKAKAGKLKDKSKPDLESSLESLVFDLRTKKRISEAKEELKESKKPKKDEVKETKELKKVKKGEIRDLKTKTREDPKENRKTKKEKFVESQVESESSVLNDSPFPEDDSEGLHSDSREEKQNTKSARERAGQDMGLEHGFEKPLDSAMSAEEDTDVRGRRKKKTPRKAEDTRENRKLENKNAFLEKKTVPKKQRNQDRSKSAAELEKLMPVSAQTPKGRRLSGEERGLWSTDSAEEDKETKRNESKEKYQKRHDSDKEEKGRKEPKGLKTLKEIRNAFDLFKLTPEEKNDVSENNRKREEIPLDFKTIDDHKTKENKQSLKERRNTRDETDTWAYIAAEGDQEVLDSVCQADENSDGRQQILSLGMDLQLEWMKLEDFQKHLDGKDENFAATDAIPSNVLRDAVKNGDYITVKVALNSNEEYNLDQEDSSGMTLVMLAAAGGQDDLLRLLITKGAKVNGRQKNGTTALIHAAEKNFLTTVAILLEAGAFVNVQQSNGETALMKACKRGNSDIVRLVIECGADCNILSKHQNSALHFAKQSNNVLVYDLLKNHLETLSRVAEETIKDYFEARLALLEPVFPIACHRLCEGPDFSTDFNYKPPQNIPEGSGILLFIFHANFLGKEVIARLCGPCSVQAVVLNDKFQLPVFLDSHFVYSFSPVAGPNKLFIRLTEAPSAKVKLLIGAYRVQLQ
Sequence of Galactokinase (Homo sapiens) (P51570 whole entry, looked up): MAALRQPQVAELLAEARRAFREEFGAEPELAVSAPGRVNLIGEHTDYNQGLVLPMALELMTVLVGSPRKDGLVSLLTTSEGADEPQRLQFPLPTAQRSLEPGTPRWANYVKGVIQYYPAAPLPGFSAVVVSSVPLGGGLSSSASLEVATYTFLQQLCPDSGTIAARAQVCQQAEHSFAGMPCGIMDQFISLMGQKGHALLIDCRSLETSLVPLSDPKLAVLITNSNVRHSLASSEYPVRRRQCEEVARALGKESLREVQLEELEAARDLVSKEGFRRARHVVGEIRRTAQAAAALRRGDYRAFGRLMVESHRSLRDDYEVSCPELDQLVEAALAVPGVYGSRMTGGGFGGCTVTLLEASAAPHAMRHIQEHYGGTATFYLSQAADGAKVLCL
Sequence of Methanococcus maripaludis chaperonin (MmCpn) (Q6LX38 1-543): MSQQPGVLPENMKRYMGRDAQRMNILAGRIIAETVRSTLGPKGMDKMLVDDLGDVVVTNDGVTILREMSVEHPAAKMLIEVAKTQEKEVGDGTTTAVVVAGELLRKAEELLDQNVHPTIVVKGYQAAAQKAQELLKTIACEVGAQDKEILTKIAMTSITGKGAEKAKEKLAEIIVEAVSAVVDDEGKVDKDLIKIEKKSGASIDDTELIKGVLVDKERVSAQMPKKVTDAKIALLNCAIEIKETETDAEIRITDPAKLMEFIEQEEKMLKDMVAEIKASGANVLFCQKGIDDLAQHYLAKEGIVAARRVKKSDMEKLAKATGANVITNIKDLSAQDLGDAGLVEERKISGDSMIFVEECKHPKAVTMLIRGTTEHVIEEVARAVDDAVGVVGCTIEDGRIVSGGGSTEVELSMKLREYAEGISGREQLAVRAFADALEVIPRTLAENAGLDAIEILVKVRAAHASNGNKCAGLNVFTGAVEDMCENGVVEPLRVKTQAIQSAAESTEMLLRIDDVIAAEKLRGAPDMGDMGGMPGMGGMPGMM

| SMILES | outcome [1] | Potency [2] | Potency [3] | Potency [4] | outcome [5] | outcome [6] | outcome [7] | Potency [8] | Potency [9] | Potency [10] | viability change [10] [%] | outcome [11] | outcome [12] | Potency [13] | Potency [14] | Potency [15] | Potency [16] | Potency [17] | activation [18] | Potency [19] |
| --- | --- | --- | --- | --- | --- | --- | --- | --- | --- | --- | --- | --- | --- | --- | --- | --- | --- | --- | --- | --- |
| NC(=O)c1ccc(OCC(O)CN2CC=C(c3ccc(F)cc3)CC2)cc1 (stereo not given) | inactive | inactive | inactive | inactive | inactive | inactive | inactive | inactive | inactive | inactive | 16.7 | inactive | inactive | inactive |  |  |  |  |  |  |
| COc1ccc2[nH]cc(CCN)c2c1 | inactive | inactive | inactive | inactive | inactive | inactive | inactive | inactive | inactive | inactive | 0.303 | inactive | inactive | inactive | inactive | inactive | inactive | inactive |  |  |
| Clc1cc(I)cc(Cl)c1NC1=NCCN1 | inactive | inactive | inactive | inactive | inactive | inactive | inactive | inactive | inactive |  |  | inactive | inactive | inactive | inactive | inactive | inactive | inactive |  |  |
| NCCc1ccc(S(=O)(=O)F)cc1 | inactive | inactive | inactive | inactive | inactive | inactive | inactive | inactive | inactive |  |  | inactive |  | inactive | inactive | inactive | inactive |  | 1.25% (inactive) |  |
| CN1CCc2cccc(Cl)c2CC1 | inactive | inactive | inactive | inactive | inactive | inactive | inactive | inactive | inactive | inactive | 2.9 | inactive | inactive | inactive | inactive | inactive | 2.51 µM (active) | inactive |  |  |
| N[C@@H](Cn1ccc(=O)[nH]c1=O)C(=O)O | inactive | inactive | inactive | inactive | inactive |  |  | inactive | inactive | inactive | 2.76 | inactive |  |  | inactive | inactive | inactive |  |  |  |
| Cc1[nH]c2ccc(O)cc2c1CCN | inactive | inactive | inactive | inactive | inactive | inactive | inactive | inactive | inactive | inactive | -7.71 | inactive |  | inactive |  | inactive | inactive |  |  |  |
| NC(CCCCCP(=O)(O)O)C(=O)O (stereo not given) | inactive | inactive | inactive | inactive | inactive | inactive | inactive | inactive | inactive | inactive | 13.6 | inactive | inactive | inactive | inactive | inactive | inactive | inactive | 0.312% (inactive) |  |
| CC(=O)NBr | inactive | inactive | inactive | inactive | inactive | inactive | inactive | inactive | inactive | inactive | 1.41 | inactive | inactive | inactive | inactive |  | inactive | inactive | -0.0625% (inactive) |  |
| CC12NC(Cc3ccccc31)c1ccccc12 (stereo not given) | inactive | inactive | inactive | inactive | inactive | inactive | inactive | inactive | inactive | inactive | 6.2 | inactive |  | inactive | inactive | inactive | inactive | inactive |  | inactive |
| N[C@@H](Cn1oc(=O)[nH]c1=O)C(=O)O | inactive | inactive | inactive | inactive | inactive | inactive | inactive | inactive | inactive |  |  | inactive | inactive | inactive | inactive | inactive | inactive |  | -0.562% (inactive) |  |
| COc1ccc2c(c1)/C(=C/c1cnc[nH]1)C(=O)N2 | inactive | inactive | inactive |  | inactive | inactive | inactive | inactive |  |  |  | inactive | inactive |  | inactive | inactive | inactive |  | 0.562% (inactive) |  |
| O=c1c2ccccc2[se]n1-c1ccccc1 | inactive | inactive | inactive | 5.01 µM (active) and 2.99 µM (active) | inactive |  | inactive |  | inactive | inactive | 3.13 | inactive | inactive |  | 25.1 µM (active) |  | inactive |  | 3.06% (inactive) | 11.2 µM (active) |
| CN(N=O)c1ccc(O)c(O)c1 | inactive | 0.947 µM (active) | 2.67 µM (active) |  | inactive | inactive | inactive | inactive | inactive | inactive | 0.531 | inactive | inactive | inactive | 1.58 µM (active) |  | inactive | inactive | -0.438% (inactive) |  |
| CC(N)Cc1c[nH]c2ccc(OCc3cccs3)cc12 (stereo not given) | inactive | inactive | inactive | inactive | inactive |  | inactive |  | inactive | inactive | -4.81 | inactive |  | inactive |  | inactive | inactive | inactive | 3.5% (inactive) |  |
